In the supplement of paper PMC12340641:
± gives the standard deviation of the averaged measurements.

Experiments:
[1] = target: IKZF1 (dCK*-IKZF1 fusion in HEK293FT) (UniProt Q13422); test: inhibition of IKZF1 HTRF signal (DMSO = 0%, pomalidomide 10 uM = 100%); higher = lower IKZF1 protein level; conditions: compound concentration: 5 uM, overnight (~20 h)
Method in brief: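 Values are percent inhibition of IKZF1 signal, normalised plate by plate against vehicle and a reference degrader. HEK293FT cells stably expressing an IKZF1 fusion were seeded at 2000 per well in 384-well plates and exposed to 5 μM compound in single wells overnight at 37 °C. After 30 min lysis at room temperature, lysates were incubated overnight with a commercial HTRF total-IKZF1 antibody kit, and the background-subtracted 665/620 nm time-resolved FRET ratio was read. On each plate, vehicle was set at 0% and the reference degrader at 100%.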

HEK293FT dCK*-only = test: relative growth in counter assay (no AraC = 100%, AraC + DMSO = 0%); higher = more growth rescue independent of IKZF1; conditions: compound concentration: 5 uM; AraC concentration: 0.3 uM; overnight pretreatment + 4 days AraC
Method in brief: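 This counter assay used HEK293FT cells expressing only an engineered kinase construct, seeded at 300 per well in 384-well plates. Compound was added at 5 μM 2 h after seeding, and after overnight at 37 °C the cells received a nucleoside suicide substrate at 0.3 μM plus medium for 4 days. On day 5, nuclei stained with Hoechst 33342 were counted by imaging, and relative growth was normalised per plate; wells without suicide substrate were set at 100% and wells with substrate plus vehicle at 0%.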

HEK293FT dCK*-IKZF1 = test: relative growth recovery (pomalidomide 10 uM = 100%, DMSO = 0%); higher = more growth rescue (IKZF1 fusion degradation); conditions: compound concentration: 5 uM; AraC concentration: 0.3 uM; overnight pretreatment + 4 days AraC
Method in brief: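 HEK293FT cells stably expressing an engineered deoxycytidine kinase–IKZF1 fusion were seeded at 300 per well in 384-well plates and given 5 μM compound 2 h later. After overnight incubation at 37 °C, a nucleoside suicide substrate at 0.3 μM was added with medium for 4 days, and on day 5 Hoechst 33342-stained nuclei were counted by whole-well imaging. Growth recovery was normalised per plate between a reference degrader and vehicle, set to 100% and 0% respectively, and the values are means of duplicates run on different days.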

IKZF1 (dCK*-IKZF1 fusion in HEK293FT), sequence (Q13422 whole entry, looked up, the tested form may be a part): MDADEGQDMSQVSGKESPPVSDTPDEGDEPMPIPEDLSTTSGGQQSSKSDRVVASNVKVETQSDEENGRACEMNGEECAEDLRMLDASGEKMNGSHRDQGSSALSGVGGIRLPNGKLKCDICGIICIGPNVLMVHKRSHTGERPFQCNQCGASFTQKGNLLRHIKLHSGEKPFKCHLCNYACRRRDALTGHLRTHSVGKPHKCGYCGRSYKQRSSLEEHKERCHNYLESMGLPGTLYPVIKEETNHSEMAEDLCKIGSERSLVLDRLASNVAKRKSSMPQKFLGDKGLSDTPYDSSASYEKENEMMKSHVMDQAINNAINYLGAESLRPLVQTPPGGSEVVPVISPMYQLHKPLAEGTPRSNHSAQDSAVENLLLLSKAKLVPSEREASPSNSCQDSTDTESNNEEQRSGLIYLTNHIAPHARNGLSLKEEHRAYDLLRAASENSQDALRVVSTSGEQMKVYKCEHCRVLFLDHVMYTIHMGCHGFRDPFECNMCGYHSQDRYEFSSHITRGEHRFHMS

SMILES | inhibition of IKZF1 HTRF signal [1] [%] | relative growth in counter assay (HEK293FT dCK*-only) [%] | relative growth recovery (HEK293FT dCK*-IKZF1) [%]
OCCN1CCN(CCCN2c3ccccc3Sc3ccc(Cl)cc32)CC1 [Perphenazine] | 0.695 ± 0.86 | 7.41 ± 5.6 | 2.98 ± 1
CNC[C@H](O)c1ccc(O)c(O)c1 | -26.9 | -15.6 | -7
CC1CC(OC(=O)C(O)c2ccccc2)CC(C)(C)C1 (centres undefined) | -11.2 | 0.99 | -2.85
CC(CN(C)C)CN1c2ccccc2Sc2ccccc21 (centres undefined) | -50.1 | 1.07 | -2.14
COc1cc(NS(=O)(=O)c2ccc(N)cc2)nc(OC)n1 | -24.5 | -0.83 | -4.54
COC(=O)C1=C(C)NC(C)=C(C(=O)OC(C)(C)CN(C)CCC(c2ccccc2)c2ccccc2)C1c1cccc([N+](=O)[O-])c1 (centres undefined) [lercanidipine] | -5.35 | -6.01 | 1.64
Cc1cc(C2CCCCC2)n(O)c(=O)c1 [Ciclopirox] | 24.4 | -31.2 | -11.9
O=c1c(O)c(-c2ccc(O)c(O)c2)oc2cc(O)ccc12 [Fisetin (Fustel)] | 11.3 | -3.66 | -3.06
COc1cnc(NS(=O)(=O)c2ccc(N)cc2)nc1 | -36.1 | -10.1 | -3.84
Cc1c(-c2ccccc2F)[nH]c(N)c1C#N | -50.1 | 0.99 | 0.445
CCc1c2c(nc3ccc(O)cc13)-c1cc3c(c(=O)n1C2)COC(=O)[C@]3(O)CC | 36.8 | -33.9 | -13
O=C(c1cc(S(=O)(=O)Nc2ccccc2F)c(F)cc1Cl)N1CCN2CCC[C@@H]2C1 | -26 | -1.66 | -3.52
Cc1cc(N)c2ccccc2[n+]1CCCCCCCCCC[n+]1c(C)cc(N)c2ccccc21 | -29.5 | -14.5 | -3.15
